According to PubChem BioAssay:
Entries with a potency or affinity are not part of this list. Calls of active or inactive are those of the source. How the calls were made is not given here.

test system: Ras-related protein Rab-7a (dog), GTP binding; assay: blockers of fluorescent GTP binding to Rab7 – biochemical, wildtype, multiplex bead flow cytometry, dose response (AID 1336); conditions: bead-based flow cytometry; series mostly up to 100 µM

outcome, inactive:
CCOC(=O)c1c(-c2ccccc2)csc1NC(=O)/C(C#N)=C/c1ccc(O)c(OC)c1
COc1ccc(NC(=O)c2cc3nc(-c4ccccc4)cc(C)n3n2)cc1OC
COc1cccc(NC(=O)NCCCN2CCN(c3ccc(F)cc3)CC2)c1
COc1ccc(CCn2c(C(C)C)nc3c(c(=O)c4ccccc4n3C)c2=O)cc1
O=C(Nc1nc(-c2cccs2)cs1)c1cc2ccccc2oc1=O
Cc1csc(NC(=O)c2cc(=O)[nH]c3ccc(S(=O)(=O)N4CCOCC4)cc23)n1
COc1ccc(OC)c(Nc2nc(-c3sc(N)nc3C)cs2)c1
CCOC(=O)c1nc(Nc2ccc(C(=O)OC)cc2)c2ccccc2n1
CCOC(=O)c1c(NC(=O)/C=C/c2ccc3c(c2)OCO3)sc(C)c1CC
COc1cc2[nH]c(=S)nc(NCCCOC(C)C)c2cc1OC
O=C(C1CCCO1)N1CCN(C(=S)Nc2ccccc2C(F)(F)F)CC1 (centres undefined)
O=c1c2ccccc2nc2c3ccccc3c(NCCO)nn12
Cc1ccc(Nc2nc(N)c(C#N)c(CC#N)c2C#N)cc1
Cn1c(=O)cc(N2CCOCC2)[nH]c1=O
O=[N+]([O-])c1cc(Cc2ccccc2)cc(C=Nc2ccc(N3CCOCC3)cc2)c1O
Cc1cccn2c(=O)c(/C=C3\SC(=S)N(CC(C)C)C3=O)c(NCCCOC(C)C)nc12
CC(C)c1ccc(C(=O)NC2=NCCS2)cc1
CCCc1nc2oc3c(=O)[nH]cnc3c2c2c1CCCC2
O=C(NCCc1c[nH]c2ccccc12)c1cccc(S(=O)(=O)Nc2ccccc2Cl)c1
O=C(Nn1cc(C(=O)N2CCN(c3ccccc3F)CC2)c2ccccc2c1=O)c1cnccn1
FC(F)(F)c1cccc(NC(=S)NNC(=S)NCc2ccccc2)c1
COc1ccc(S(=O)(=O)N2CCCCC2)cc1NC(=O)c1ccc([N+](=O)[O-])o1
O=C(CSc1ccc2nnc(-c3cccs3)n2n1)N1CCCC1
CC(=O)Nc1ccc(N2C(=O)c3ccc(C(=O)Nc4nnc(SCc5ccc(F)cc5)s4)cc3C2=O)cc1
NS(=O)(=O)c1ccc(-c2ccc(/C=C3\C(=O)Nc4cc(Cl)ccc43)o2)cc1
CCCCCN1CC(O)=C(c2nc(-c3ccc(Cl)cc3)cs2)C1=N
O=c1[nH]c2ccc(S(=O)(=O)NCc3ccccc3)cc2[nH]1
O=S1(=O)N=C(N(CCO)/N=C/c2ccncc2)c2ccccc21
N#C/C(=C/c1ccc(N2CCCCCC2)o1)c1ccc(Cl)cc1
CCOc1nnc(C)c2c(C)n(-c3cccc(Cl)c3)nc12
O=C1c2ccccc2-n2c1nc1ccccc1c2=O
CC(C)(C)NC(=O)CSc1nccn1Cc1ccccc1
COc1ccc(S(=O)(=O)Cc2ccc(C(=O)N3CCN(c4cc(Cl)ccc4C)CC3)o2)cc1
NC(=O)N=Nc1c(O)[nH]c2c(Br)cc(Br)cc12
Cn1cc(C=C2C(=O)CC(C)(C)CC2=O)c2ccccc21
COc1ccc(-c2nn3c(-c4ccco4)nnc3s2)cc1OC
O=c1/c(=C/c2ccc(CNS(=O)(=O)c3ccccc3)o2)sc2n1CCN=2
CCc1nnc(NS(=O)(=O)c2ccc(Nc3ccc4nonc4c3[N+](=O)[O-])cc2)s1
O=C(NC1CC2CCCC(C1)N2C(=O)Nc1ccc(Cl)c(C(F)(F)F)c1)C1CC1 (centres undefined)
